High-throughput results deposited in PubChem BioAssay by National Center for Advancing Translational Sciences (NCATS).
An excerpt weighted towards active compounds, which were near 2.6% of everything screened.
Giardia killer – Giardia lamblia killing; Giardia lamblia trophozoite viability; activity change, % at 7.66 µM, hits read low; 340,000 tested, 0.15% active; in the data active = activity change below about -80%; inconclusive = between about -30% and that limit;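 note: parasites exposed to compound for two days anaerobically before the ATP read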
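Killing of trophozoites was scored by loss of ATP luminescence after a 48 hrs anaerobic exposure to compounds at 37 deg C, using 100 cells per well.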
TGFb inhibitor – TGF-b pathway inhibition. Potency, µM (highest dose often 46.1 µM), hits mostly inhibitors. 410,000 tested, 1.2% active. HepG2 CAGA-GFP TGF-b/SMAD3 reporter, GFP fluorescence, 18 h; TGF-beta stimulated, 500 pg/mL final; note: nearly all actives have a fitted effect of over 65% in size
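Inhibition was scored as loss of TGF-beta-induced (500 pg/mL final, 18 hours, 37 degrees C) GFP in HEPG2 cells carrying a CAGA-GFP reporter, in DMEM with 1% FBS. Well GFP was summed per cell; Activity was normalised to unstimulated and stimulated DMSO wells, then concentration-response fitting.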
uPA surface inh – cell surface uPA generation inhibition | cell surface uPA generation assay, qHTS | 330,000 tested, 0.31% active | Potency, µM (titrated, usually from 38.3 µM), usual class: inhibitors; active = well fitted inhibition curve with a large enough effect; inconclusive = small, poorly fitted or top-dose-only effect; inactive = no such curve, though single readings can be large or run the other way; tested in mouse RAW 264.7 cells; note: nearly all actives have a fitted effect of over 55% in size
ATXN2 expr inh – ATXN2 expression inhibition; HEK-293 ATXN2-luciferase reporter, luminescence, 24 h; AID 1745845; 360,000 tested, 0.72% active; Potency, µM (series often up to 57 µM), actives largely listed as inhibitors; note: nearly all actives have a fitted effect of over 55% in size
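qHTS (up to 57 uM final) was run with 24 h compound exposure of reporter cells at 37 °C. Each well was multiplexed: SteadyGlo luminescence measured ATXN2-luciferase expression after a fluorogenic Gly-Phe-AFC viability readout (25 uM final).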
S2 tox – reduces viability in counter-screen for ATXN expression inhibitors. Potency, µM (top dose mostly 56.7 µM), most hits filed as cytotoxic. 400,000 tested, 0.49% active. S2 cells (HEK-293 line with an ATXN2-luciferase reporter) viability, CellTiter-Fluor protease fluorescence, 24 h. AID 651635; note: nearly all actives have a fitted effect of over 40% in size
HepG2 tox-1 – HepG2 cytotoxicity, counter-screen for TGF-b inhibitors. HepG2 CAGA-GFP viability, ATP luminescence, 18 h. AID 588856. Potency, µM (doses to about 46.1 µM), actives largely listed as cytotoxic. 410,000 tested, 0.76% active
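HepG2 CAGA-GFP cells (1000/well, DMEM with 1% FBS) received compound, then TGF-beta at 500 pg/mL final, and were incubated 18 hours at 37 degrees C. Viability was read by CellTiter-Glo luminescence. Media-only wells were set as complete cell-killing and DMSO as no toxicity.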
TGFb confirm – confirmation of TGF-b signaling inhibitors in HepG2 reporter cells; shares compounds with TGFb inhibitor; HepG2 CAGA-GFP TGF-b reporter, GFP fluorescence, 18 h; cells stimulated with TGF-beta, 500 pg/mL; Potency, µM (doses to about 46.1 µM), actives largely listed as inhibitors; 1,600 tested, 63% active; note: nearly all actives have a fitted effect of over 65% in size
HepG2 tox-2 – counter-screen for TGF-b inhibitors: cytotoxicity in HepG2 cells. shares compounds with TGFb inhibitor. HepG2 CAGA-GFP viability, ATP luminescence, 18 h; cells stimulated with TGF-beta, 500 pg/mL. 1,600 tested, 27% active. AID 720535. Potency, µM (top dose mostly 46.1 µM), usual class: inhibitors; note: nearly all actives have a fitted effect of over 70% in size
CCL64 TGFb inh – TGF-b inhibition, CCL64 orthogonal assay. Potency, µM (top dose mostly 46.1 µM), most hits filed as inhibitors. shares compounds with TGFb inhibitor. CCL64 CAGA-GFP reporter, TGF-b stimulated, GFP fluorescence, 18 h. 1,600 tested, 41% active; note: nearly all actives have a fitted effect of over 65% in size
TGFb COP inh – validation of TGF-b inhibitors in HepG2 COP promoter reporter. shares compounds with TGFb inhibitor. HepG2 COP-GFP TGF-b reporter, GFP fluorescence, 18 h; cells stimulated by added recombinant TGF-beta. Potency, µM (doses to about 46.1 µM), usual class: inhibitors. 1,600 tested, 3% active. AID 720537; note: nearly all actives have a fitted effect of over 70% in size
Hits are given with their value; – = inactive; ? = inconclusive; · = no result shown. Unless noted, calls come from the whole dose curve; as a rule, active = well fitted curve in the direction sought with a large enough effect; inconclusive = small, poorly fitted or top-dose-only effect, or another doubt; inactive = no such curve, though single readings can be large; an effect the other way counts as inactive or inconclusive.

SMILES	Giardia killer	TGFb inhibitor	uPA surface inh	ATXN2 expr inh	S2 tox	HepG2 tox-1	TGFb confirm	HepG2 tox-2	CCL64 TGFb inh	TGFb COP inh
COCCNC(=O)c1ccc2c(c1)N(Cc1c(F)cccc1Cl)C(=O)c1ccccc1S2	·	?	·	–	–	–	·	·	·	·
CCCC(=O)Nc1ccc2c(c1)nc(CN1CCN(C(=O)OCC)CC1)n2C	–	–	–	–	–	–	·	·	·	·
CCC1(C)NC(c2ccc3c(c2)OCO3)=CC(c2ccccc2O)N1 (stereo not drawn)	–	–	·	·	·	–	·	·	·	·
CC1(C(=O)Nc2ccc3c(c2)OCCO3)CCN1C(=O)C1(c2ccc(Cl)cc2)CCC1 (stereo not drawn)	·	–	·	–	–	–	·	·	·	·
COc1cc(OC)cc(-c2c(-c3cccs3)c3cc(-c4cnc(OC)nc4)ccc3n2C)c1	–	?	–	–	–	–	?	–	–	–
Cc1nc(N2N=C3/C(=C/c4ccc(F)cc4)CCCC3C2c2ccc(F)cc2)sc1C(=O)N(C)C (stereo not drawn)	–	13µM	–	?	·	–	23µM	?	?	–
Cc1ccc(C(C)CCN2CCOc3ccc(CN4CCOCC4)cc3C2)o1 (stereo not drawn)	·	·	·	·	–	·	·	·	·	·
CC(C)=CCC/C(C)=C/CNC(=O)C[C@H]1C[C@H](C(=O)N2CCCCC2)[C@@]2(C)c3[nH]c4cc(-c5ccco5)ccc4c3CCN2C1=O	?	?	–	?	?	–	·	·	·	·
COc1ccccc1NC(=O)c1nc(S(=O)(=O)Cc2ccccc2)ncc1Cl	–	4.5µM	–	?	?	–	2.9µM	5.8µM	2.1µM	15µM
COc1ccccc1CN1CCC2(CC1)c1ccccc1[C@@H](NC(=O)c1ccco1)[C@@H]2OC	·	·	·	·	–	·	·	·	·	·
CCc1nc2ccc(C(=O)NCc3cccs3)cn2c1N(CC)Cc1cccc(Br)c1	·	11µM	·	?	?	–	18µM	?	?	–
COc1ccc(-c2nc3ccc(NC(C)=O)cc3c(=O)n2Cc2ccccc2)cc1COc1ccc(NC(C)=O)cc1	–	·	·	·	·	·	·	·	·	·
